According to the supplement of paper PMC6555819:

What was measured:
Assay in all cases: PBM binding z-score (relative to random genomic background probes); higher = stronger binding; sequences stand for … in GC…GCGATTGACAGCGTAGAATGAAGG
[1] = test system: FXR:RXRa (NR concentration 270 nM, RXRa partner concentration 90 nM)
Method in brief: (§1)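 For binding z-scores, the reference was random background probes on custom Agilent 4×180K protein-binding microarrays. These arrays were incubated 1 h with ligand-free nuclear receptor dimers in PBS pH 7.4, 2% milk, 0.02% Triton X-100, 1 mM DTT, 0.2 mg/mL BSA and 0.4 mg/ml salmon testes DNA. Fluorescence was scanned after antibody detection of each partner (one per run) and regression-normalized.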

[2] = test system: LXRa:RXRa (NR concentration 270 nM, RXRa partner concentration 90 nM)
Method in brief: as §1

[3] = test system: LXRa homodimer (NR concentration 270 nM)
Method in brief: as §1

[4] = test system: LXRb:RXRa (NR concentration 270 nM, RXRa partner concentration 90 nM)
Method in brief: as §1

[5] = test system: LXRb homodimer (NR concentration 270 nM)
Method in brief: as §1

[6] = test system: PPARa:RXRa (NR concentration 270 nM, RXRa partner concentration 90 nM)
Method in brief: as §1

[7] = test system: PPARg:RXRa (NR concentration 180 nM, RXRa partner concentration 90 nM)
Method in brief: as §1

[8] = test system: PPARg:RXRa 270nM:90nM, anti-RXR (NR concentration 270 nM, RXRa partner concentration 90 nM)
Method in brief: as §1

[9] = test system: PPARg:RXRa 30nM:10nM, anti-RXR (NR concentration 30 nM, RXRa partner concentration 10 nM)
Method in brief: as §1

[10] = test system: PPARg:RXRa 90nM:30nM, anti-RXR (NR concentration 90 nM, RXRa partner concentration 30 nM)
Method in brief: as §1

[11] = test system: PPARg:RXRa DBDmut IVT, anti-RXR (DBD mutation: RXRa K156A/R161A, NR concentration 270 nM, RXRa partner concentration 90 nM)
Method in brief: as §1

[12] = test system: PPARg:RXRa IVT, anti-PPARg (NR concentration 270 nM, RXRa partner concentration 90 nM)
Method in brief: as §1

[13] = test system: PPARg DBDmut:RXRa IVT, anti-PPARg (DBD mutation: PPARg1 K132A/R137A, NR concentration 270 nM, RXRa partner concentration 90 nM)
Method in brief: as §1

[14] = test system: PPARg DBDmut IVT, anti-PPARg (DBD mutation: PPARg1 K132A/R137A, NR concentration 270 nM)
Method in brief: as §1

[15] = test system: PPARg homodimer (NR concentration 180 nM)
Method in brief: as §1

[16] = test system: PXR:RXRa (NR concentration 270 nM, RXRa partner concentration 90 nM)
Method in brief: as §1

[17] = test system: PXR homodimer (NR concentration 270 nM)
Method in brief: as §1

[18] = test system: RARa:RXR (NR concentration 270 nM, RXRa partner concentration 90 nM)
Method in brief: as §1

[19] = test system: RARa homodimer (NR concentration 270 nM)
Method in brief: as §1

[20] = test system: RARb:RXRa (NR concentration 270 nM, RXRa partner concentration 90 nM)
Method in brief: as §1

Sequence	PBM binding z-score [1]	PBM binding z-score [2]	PBM binding z-score [3]	PBM binding z-score [4]	PBM binding z-score [5]	PBM binding z-score [6]	PBM binding z-score [7]	PBM binding z-score [8]	PBM binding z-score [9]	PBM binding z-score [10]	PBM binding z-score [11]	PBM binding z-score [12]	PBM binding z-score [13]	PBM binding z-score [14]	PBM binding z-score [15]	PBM binding z-score [16]	PBM binding z-score [17]	PBM binding z-score [18]	PBM binding z-score [19]	PBM binding z-score [20]
TCATATAGGTAAAAGGTGAAAGTTGGTGTGGTAA	2.15	2.33	0.407	2.44	0.326	5.33	9.26	8.44	8.7	8.75	5.28	5.23	1.91	1.67	2.39	2.16	0.944	3.3	2.02	2.09
TAGCCTAGGTCAGATCCGGCCAGTATACGCTATA	1.78	1.41	-0.272	1.05	-0.172	1.69	0.79	0.773	-0.199	0.368	0.634	1.52	0.095	-0.353	0.289	1.09	-0.796	1.12	-0.924	3.17
TCTATTAGTTGATTAGGGCAACCGTAACAGCGGA	0.375	0.299	0.215	0.508	0.657	1.05	0.178	2.01	3.91	2.77	2.24	1.65	0.987	1.87	0.942	0.413	0.434	0.681	1.18	0.877
CCTACTGGGCCACAAAAGGTCATTGATTCAGTGA	3.28	5.83	5.25	4.37	0.347	4.79	4.35	4.41	1.88	3.74	5.38	5.41	0.516	0.121	2.8	5.02	1.16	4.9	0.618	3.95
AGAATGAGGATACCAAAGATCAGGGAAACGCTTG	0.11	-0.468	-0.437	-0.336	-0.365	-0.155	0.826	0.344	0.225	0.512	0.148	0.0598	0.131	-0.145	-1.29	-0.349	-0.0472	-0.216	-0.258	-0.0511
ATATGTAGGTTACATTCGGGTCATTCAGGCTATG	2.91	4.73	1.76	3.19	1.04	4.3	5.53	5.07	2.31	4.62	7.46	7.26	5.28	2.88	2.4	3.85	3.72	3.65	1.02	2.32
TAGACTAGGTCATTCAGGGGCCAGTATAGAAAGC	4.16	3.02	0.5	2.45	1.5	3.77	5.02	4.54	2.12	3.67	6.24	6.36	3.24	2	2.65	2.21	0.176	3.32	0.508	3.64
